Structures can show the parent of a compound that is named as a salt.

In this test the test system is A549-ACTB-RAB5A. Put plainly: phenotypically active (imaging signature differs from DMSO and reproducible) at any of 0.3-9 uM (binary (1 = active, 0 = inactive)); higher = active. The conditions noted are these: treatment time: 24 h. A digest of the protocol: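 The reporter lines, fifteen in total and built by gene editing in A549, HepG2 and WPMY1 cells, used BFP for segmentation alongside GFP and RFP/FusionRed markers. Each was treated at 0.3, 1, 3 or 9 µM for 24 h in four wells and then imaged live, with live-cell features normalised to solvent control wells. Deviation meant ≥3 of 4 wells beyond the 95th percentile of control Euclidean distances; reproducibility meant a median replicate Pearson correlation above the 95th percentile of non-replicates. Only conditions meeting both were scored as phenotypically active.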
Consider `N[C@@H]1C[C@H]1c1ccccc1` [Tranylcypromine hydrochloride], for which the phenotypically active was 0 (inactive).
On to `C/C=C1\CN2CC[C@]34c5cc(OC)ccc5N5C(=O)C(O)OC[C@@H]([C@H]53)[C@H]1C[C@H]24` (stereo partly specified) [10-Methoxy-o-demethyltsilanine], for which the phenotypically active is 0 (inactive).
For the molecule `Fc1ccccc1C1=NCC(=S)N(CC(F)(F)F)c2ccc(Cl)cc21` [quazepam], the phenotypically active is 0 (inactive).
Regarding `COc1c2c(cc3c1OCO3)CC[N+](C)=C2` [Cotarnine chloride], the phenotypically active is 0 (inactive).
Turning to `N[C@H]1C[C@@H]1c1ccccc1` [tranylcypromine], the phenotypically active was 0 (inactive).
On to `O=c1ccc2ccc3occc3c2o1` [Angelicin], for which the phenotypically active was 0 (inactive).
For the molecule `C[C@]12COC(=O)C[C@@H]1CC[C@@H]1[C@@H]2CC[C@@]2(C)[C@H]1CC[C@]2(C)O` [oxandrolone], the phenotypically active is 0 (inactive).
The figure for `CC(C)C[C@H](CN)CC(=O)O` [pregabalin] is 0 (inactive); for `NC(=S)N/N=C/c1coc2ccccc2c1=O` it is 0 (inactive); for `O[C@H]1[C@H](O)[C@@H](O)CN2CC[C@H](O)[C@H]12` [Castanospermine] it is 0 (inactive).
For `Cc1ccc(-c2nc3ccc(C)cn3c2CC(=O)N(C)C)cc1` [zolpidem], the phenotypically active was 0 (inactive).
The figure for `CN1C(CC(O)c2ccccc2)CCCC1CC(O)c1ccccc1` (stereo unspecified) [Lobelanidine hydrochloride] is 0 (inactive).
As for `CNC(=O)Oc1ccc2c(c1)[C@]1(C)CCN(C)O[C@@H]1N2C` [Geneserine], the phenotypically active is 0 (inactive).
For `COc1ccc(C(=O)OC2C[C@H]3CC[C@H](C2)N3C)cc1OC` (stereo partly specified) [Convolamine hydrochloride], the phenotypically active is 0 (inactive).
The figure for `CC(C)[N+](C)(CCC(C(N)=O)(c1ccccc1)c1ccccc1)C(C)C` [isopropamide-iodide] is 0 (inactive).
Then `CC(C)N(CCC(C(N)=O)(c1ccccc1)c1ccccn1)C(C)C` (stereo unspecified) [disopyramide], with 0 (inactive); and `O=C1C[C@@H]2OCC=C3C[N+]4([O-])CC[C@]56c7ccccc7N1[C@H]5[C@H]2[C@H]3C[C@@H]64` (stereo partly specified) [Genostrychnine base], with 0 (inactive); and `C[C@@H]1CN([C@H]2CC[C@](C#N)(c3ccc(F)cc3)CC2)CC[C@]1(C(=O)O)c1ccccc1` [levocabastine], with 0 (inactive).
The figure for `Cc1ccc(C[N+](C)(C)C)o1` [5-Methylfurmethiodide] is 0 (inactive); for `COc1cc2c3cc1Oc1cc(ccc1O)C[C@@H]1c4c(cc(OC)c(O)c4Oc4cccc(c4)C[C@@H]3N(C)CC2)CC[N+]1(C)C` [Tubocurarine chloride pentahydrate (+)] it is 0 (inactive).
As to `CCCC(C)C1(CC)C(=O)N=C(S)NC1=O` (stereo unspecified) [thiopental], the phenotypically active is 0 (inactive).
`C=C1[C@H]2C[C@@]3([C@@H]1O)[C@@H](C[C@@H]2O)[C@]12[C@@H]4C[C@H]3[C@H]1N(CC)C[C@]4(C)CC[C@@H]2O` [Napelline]: the phenotypically active was 0 (inactive).
The figure for `CO[C@H](C)[C@](O)(C(=O)OCC1=CCN2CC[C@H](O)[C@@H]12)C(C)C` [Heliotrine] is 0 (inactive); for `C/C=C1\C[C@@H](C)[C@](O)(CO)C(=O)OCC2=CCN3CC[C@@H](OC1=O)[C@@H]23` [Retrorsine] it is 0 (inactive).
`CN(C)NC(=O)CCC(=O)O` [Daminozide]: the phenotypically active is 0 (inactive).
As to `CN1[C@@H]2CC(=O)C[C@H]1[C@H](O)C2` [6-Hydroxytropinone], the phenotypically active was 0 (inactive).
The figure for `COc1ccc2c3c1O[C@H]1C(=O)CC[C@H]4[C@@H](C2)N(C)CC[C@]314` [hydrocodone] is 0 (inactive); for `CCN(C(C)=O)c1cccc(-c2ccnc3c(C#N)cnn23)c1` [zaleplon] it is 0 (inactive); for `C[N+]1([O-])[C@@H]2C[C@@H](OC(=O)[C@H](CO)c3ccccc3)C[C@H]1[C@@H]1O[C@@H]12` (stereo partly specified) [Genoscopolamine HBr] it is 0 (inactive).
The figure for `NCC1(CC(=O)O)CCCCC1` [gabapentin] is 0 (inactive); for `CN1CCc2cc3c(cc2[C@H]1[C@@H]1OC(=O)c2c1ccc1c2OCO1)OCO3` [bicuculine] it is 0 (inactive).
`c1cncc(C2CC3CCN2CC3)c1` (stereo unspecified) [RJR 2429 dihydrochloride]: the phenotypically active was 0 (inactive).
The figure for `CC1=CC(=O)C2=C(C)C[C@H](O)[C@@H]3[C@H](OC(=O)[C@H]3C)[C@@H]12` [Austricine hydrate] is 0 (inactive); for `C=C(C)[C@H]1CN[C@H](C(=O)O)[C@H]1CC(=O)O` [Kainic acid] it is 0 (inactive); for `C[C@H]1CCC2(NC1)O[C@H]1C[C@H]3[C@@H]4CC[C@H]5C[C@@H](O[C@@H]6O[C@H](CO)[C@H](O[C@@H]7O[C@H](CO)[C@@H](O)[C@H](O[C@@H]8OC[C@@H](O)[C@H](O)[C@H]8O)[C@H]7O[C@@H]7O[C@H](CO)[C@@H](O)[C@H](O)[C@H]7O)[C@H](O)[C@H]6O)CC[C@]5(C)[C@H]4CC[C@]3(C)[C@H]1[C@@H]2C` (stereo partly specified) [Tomatine] it is 0 (inactive).
Turning to `CN1[C@@H]2C[C@@H](OC(=O)[C@H](CO)c3ccccc3)C[C@H]1[C@@H]1O[C@@H]12` [Scopolamine hydrobromide], the phenotypically active was 0 (inactive).

These data come from the supplement of paper PMC7411054.
